Reference: PubChem BioAssay (NCI)
About 83,000 compounds went through this panel and 20% of them were active in at least one assay; those are over-represented in the sample as a whole.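 For each line, cells grew in 96-well plates with the test compound present at a single concentration for 48 hours.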 Values without a mark were called inactive. Activity calls are given as the source filed them. How the source made its calls: active means growth percent below 10; inactive means the rest.

Experiments:
Assay in all cases: NCI-60 one-dose screen, 48 h (100 = growth as untreated, 0 = no growth, -100 = all killed)
Settings in all cases: 10 µM unless noted
[1] = tested on: HCT-15 colon
[2] = tested on: HT29 colon
[3] = tested on: SNB-19 CNS
[4] = tested on: U251 CNS
[5] = tested on: PC-3 prostate
[6] = tested on: SK-MEL-5 melanoma
[7] = tested on: UACC-62 melanoma
[8] = tested on: LOX IMVI melanoma
[9] = tested on: SK-MEL-28 melanoma
[10] = tested on: SK-MEL-2 melanoma
[11] = tested on: EKVX NSCLC
[12] = tested on: SN12C renal
[13] = tested on: UO-31 renal
[14] = tested on: TK-10 renal
[15] = tested on: ACHN renal
[16] = tested on: CAKI-1 renal
[17] = tested on: A498 renal
[18] = tested on: CCRF-CEM leukemia
[19] = tested on: MOLT-4 leukemia

Structure (SMILES) | growth [1] | growth [2] | growth [3] | growth [4] | growth [5] | growth [6] | growth [7] | growth [8] | growth [9] | growth [10] | growth [11] | growth [12] | growth [13] | growth [14] | growth [15] | growth [16] | growth [17] | growth [18] | growth [19]
Cc1nn(-c2ccc([N+](=O)[O-])cc2)c2ncnc(NCCc3ccccc3)c12 | 95.4% | 103% | 97.2% | 102% | 88.7% | 104% | 90.5% | 103% | 106% | 110% | 52.6% | 102% | 79.7% | 108% | 99.8% | 87.2% | 81.7% | 100% | 64.7%
CCN(CC)CCC(CNc1ccnc2cc(Cl)ccc12)c1ccccc1 (stereo not given) | 34.1% | 7.02% (active) | 92.5% | 50.7% | 56.5% | -75.2% (active) | 57.6% | 39% | -99.9% (active) | 56.2% | 90% | 75.8% | 15.2% | 55.9% | 35.3% | 43.4% | 42.3% | 58.6% | 50.7%
CCN1CCN(c2nc(NNC(=O)c3ccccc3)nc(N3CCN(C(c4ccccc4)c4ccccc4)CC3)n2)CC1 | 25.7% | 1.28% (active) | 72.5% | 49.4% | 48.5% | -92.4% (active) | 80% | -44.6% (active) | 82.9% | 78.4% | 66.6% | 70.8% | 30.8% | 95.1% | 81.1% | 42.7% |  | 39.4% | 8.93% (active)
CN(CCCCN(C[C@H]1Cc2ncccc2CN1)[C@H]1CCCc2cccnc21)C1CCC(F)(F)CC1 | 70.4% | 82.3% | 90.5% | 81.6% | 83.8% | 104% | 98.2% | 93.3% | 106% | 94.6% | 87.4% | 86.1% | 67.6% | 82.4% | 102% | 73.9% | 99.4% | 88.3% | 91.4%
N/C(=N\C(N)=N\c1nc2ccccc2s1)c1cccc(Br)c1 | 44.2% | 104% | 90.9% | 38.3% | 63.2% | 94.6% | 84.7% | 33.2% | 94.5% | 106% | 73.2% | 50.7% | 24.7% | 157% | 84.8% | 68.8% |  | 55.8% | 77.6%
O=C(CSc1nc2ccccc2[nH]1)c1ccc(N2CCOCC2)cc1 | 99.4% | 113% | 98.7% | 103% | 100% | 105% | 97.1% | 94.8% | 114% | 113% | 80.4% | 105% | 85.5% | 118% | 105% | 99% | 85.8% | 103% | 135%
N#Cc1c(-c2ccccc2)cc(-c2ccccc2)n(CC(=O)NO)c1=O | 16.8% | 33.5% | 77% | 52.5% | 34.9% | 14.6% | 64.5% | -90.5% (active) | 75.7% | 34.5% | 41.7% | 47.8% | 25.2% | 73.1% | 43.3% | 20.8% |  | -19.2% (active) | -5.67% (active)
CC(C)(C)n1cc(-c2ccnc(NCCCNS(=O)(=O)c3ccc(Cl)cc3)c2)c(-c2cccc(O)c2)n1 | -65.3% (active) | -49.3% (active) | 24.6% | -43.7% (active) | -0.444% (active) | -87.8% (active) | -2.46% (active) | -88.4% (active) | -67.1% (active) | -64% (active) | 20.5% | 18.1% | 11% | 43.7% | 8.91% (active) | 19.2% | -8.44% (active) | 8.5% (active) | -17.3% (active)
CCN1CCN(CC(=O)N2c3cccc4cccc(c34)N(C(=O)CN3CCN(CC)CC3)C2c2cn(-c3ccccc3)nc2-c2cccc([N+](=O)[O-])c2)CC1 | -45.5% (active) | -41.5% (active) | 8% (active) | -82.1% (active) | 21.6% | -92.5% (active) | -82.4% (active) | -82.1% (active) | -87.6% (active) | -9.31% (active) | 36.5% | -53% (active) | -26.1% (active) | -41.4% (active) | -43.6% (active) | -5.5% (active) | 74.7% | -33.6% (active) | -33.7% (active)
Brc1cccc(-c2cc(-c3ccc4c(c3)OCCCO4)[nH]n2)c1 | 29.7% [25 µM] | 12.7% [25 µM] | 72.2% [25 µM] | 47.4% [25 µM] | 55.9% [25 µM] | 39.1% [25 µM] | 60.2% [25 µM] | 43.9% [25 µM] | 76.5% [25 µM] | 46.1% [25 µM] | 54.7% [25 µM] | 62.7% [25 µM] | 60.1% [25 µM] | 71.1% [25 µM] | 75.8% [25 µM] | 39.6% [25 µM] | 70% [25 µM] | 57.5% [25 µM] | 56.8% [25 µM]
C/C=C/C1=CN2C(=O)c3cc(OC4OC(C)C(NC)C(C)(O)C4O)c(C)cc3N=C[C@@H]2C1 (stereo not given in full) | 4.13% (active) | 5.72% (active) | 14.7% | 9.48% (active) | 7.19% (active) | -51.3% (active) | -80.4% (active) | -11.2% (active) | -24.2% (active) | 27.8% | 6.04% (active) | 4.16% (active) | -34.5% (active) | 22.3% | -4.55% (active) | -8.21% (active) | -77.5% (active) | 0.51% (active) | 2.77% (active)
CCOC(=O)c1c(NS(=O)(=O)c2ccc(C)cc2)sc2c1CCC1(C2)OCCO1 | 98.3% | 104% | 98.7% | 99.1% | 87.1% | 95.2% | 78.2% | 98.9% | 101% | 90.3% | 94.6% | 95.1% | 82.6% | 120% | 95.1% | 85.1% | 98% | 96.2% | 85.8%
CCOC(=O)/C(C#N)=C1/C(=O)Nc2ccccc21 | 106% | 112% | 104% | 113% | 94.2% | 115% | 103% | 99% | 115% | 122% | 117% | 96.3% | 71.1% | 130% | 102% | 99.4% | 132% | 67.1% | 138%
CCCCCCCCCCCCNC(=O)[C@H]1CSC(c2ccsc2)N1 (stereo not given in full) | -71.4% (active) | -74% (active) | -80% (active) | -94.2% (active) | -88.9% (active) | 36.5% | -93.5% (active) | -89.5% (active) | -88% (active) | -91% (active) | -84% (active) | -87% (active) | -99.6% (active) | -91.6% (active) | -68.7% (active) | -13.7% (active) | 106% | -43.2% (active) | -67.5% (active)
OB(O)c1cccc(-c2nc3ccc4[nH]ncc4c3c3c2CCCC3)c1F | 35.2% | 45.2% | 58.3% | 50.6% | 55.5% | 79.5% | 27.4% | 26.3% | 92.5% | 57.1% | 50.2% | 47.7% | 27% | 18.3% | 32.2% | -24.3% (active) | 12.7% | 29.7% | 52%
CCOC(=O)c1cc(C(=O)c2cc(OC)c(OC)c(OC)c2)n2c1ccc1ccccc12 | 25.7% | 9.65% (active) | 35.1% | 49% | 21.9% | 9.89% (active) | 32.1% | 40.4% | 55.9% | 50.2% | 52.2% | 25.3% | 32.2% | 80.6% | 33.5% |  | -10.9% (active) | 8.36% (active) | 33.4%
